Assay results from PubChem BioAssay (NCATS).
Records with an inconclusive call do not appear. A call without a number means that no potency is given here. Values without a mark were called inactive. Calls of active or inactive are those of the source. The call rests on the fitted dose curve.

Assay: Cytotoxicity counterscreen for inhibitors of SARS-CoV-2 cell entry (AID 1645845); further: nearly all actives have a fitted effect of over 50% in size
Settings: cell viability (SARS-CoV-2 entry assay cells); series mostly up to 57.1 µM; activity change, negative = cytotoxicity: at the top concentration
From the text: Assay Provider: Wei Zheng, Ph.D.
National Center for Advancing Translational Sciences, National Institute of Health, Rockville, MD.
SARS-CoV-2 spike protein, within the viral envelope, mediates viral attachment and infection of host cells. The SARS-CoV-2 spike protein specifically binds to the host receptor ACE2 (Angiotensin-converting enzyme 2). This interaction promotes endocytosis of the viral particle, additional events lead to viral-host cell membrane fusion and release of the viral contents, allowing viral replication.
While SARS-CoV-2 requires BSL-3 facilities for live virus work, pseudo-typed partices (PP) that incorporate SARS-CoV-2 spike proteins without replication elements could facilitate studies on viral entry mechanisms in a BSL-2 setting. This PP cell entry assay could also enable screening of small molecule compound libraries in BSL-2 setting to identify inhibitors of SARS-CoV-2 cell entry. To eliminate false positive compounds, ATP content cytotoxicity assay was screened in the same cell line.
SEQUENCE No. (e.g., 1, 2, 3, etc.); […] (e.g., Cells, Incubation, Reagent, etc.); VALUE and DESCRIPTION.
1. Cells. Seed 1500 HEK293-ACE2 cells (Expi293F with stable expression of human ACE2) in 2 uL/well media (DMEM, 10% FBS, 1x L-glutamine, 1x Pen/Strep, 1 ug/ml puromycin) in white 1536-well assay plates (Greiner #782073).
2. Incubation. Incubate at 37 C with 5% CO2 overnight (~16 h).
3. Compounds. Dispense 23 nL/well compounds in DMSO via pin transfer.
4. Incubation. Incubate for 1 h at 37C 5% CO2.
5. Reagent. Dispense 2 uL/well of media (DMEM, 10% FBS, 1x L-glutamine, 1x Pen/Strep, 1 ug/ml puromycin).
6. Incubation. Incubate at for 48h at 37C 5% CO2
7. Reagent. Dispense 4 uL/well of ATPLite 1step luminescence assay reagent (PerkinElmer #6016739).
8. Incubation. Incubate for 15 min at room temperature.
9. Detection. Read luminescence signal (Viewlux plate reader, PerkinElmer). Data was normalized with wells containing cells as 100%, and wells without cells (media only control) as 0%.
Potency means the concentration at half of the fitted maximal effect.

| Structure (SMILES) | Potency | activity change, negative = cytotoxicity | outcome |
| --- | --- | --- | --- |
| CCCCCCCCCCCCOCCOCCOCCOCCOCCOCCOCCOCCOCCO | 11.2 µM (active) | – | – |
| CC[N+](CC)(CC)CCOC(=O)C(C1CCCC1)C1CCCC1 | – | -7.97% | – |
| O=C1O[C@H]([C@@H](O)CO)C(O)=C1O | – | – | inactive |
| Cc1c(F)cc2c(=O)c(C(=O)O)cn3c2c1CCC3C (stereo not given) | – | – | inactive |
| N#C/C(=C1/SC[C@@H](c2ccc(Cl)cc2Cl)S1)n1ccnc1 | – | -10.1% | – |
| CCCNC(C)(C)COC(=O)c1ccccc1 | – | – | inactive |
| CCOC(=O)[C@H](CCc1ccccc1)N[C@H]1CS[C@H](c2cccs2)CN(CC(=O)O)C1=O | inactive | – | – |
| CCCOC(C(=O)OC1CCN(C)CC1)(c1ccccc1)c1ccccc1 | – | -15.2% | – |
| CN(C)CCOC1=Cc2ccccc2Sc2ccc(Cl)cc21 | – | -25.7% | – |
| C=CCOc1cc(Cl)ccc1C(=O)NCCN(CC)CC | – | -5.88% | – |
| COc1ccccc1N1CCN(CC(O)COc2cccc3ccccc23)CC1 (stereo not given) | inactive | – | – |
| CN(C)CCCOC1(Cc2ccccc2)CCCCCC1 | – | 4.69% | – |
| CC(C)(C)c1ccc(C(O)CCCN2CCC(C(O)(c3ccccc3)c3ccccc3)CC2)cc1 (stereo not given) | – | 1.66% | – |
| O=C1CN2CCOC2(c2ccccc2Cl)c2cc(Cl)ccc2N1 (stereo not given) | – | – | inactive |
| O=C(NN1CCCC1)NS(=O)(=O)c1ccc(Cl)cc1 | – | 1.27% | – |
| O=C(O)c1nn(Cc2ccc(Cl)cc2Cl)c2ccccc12 | – | – | inactive |
| CCC(CN)=C(c1ccccc1)c1ccccc1 | – | – | inactive |
| CCCc1nc(C)c2c(=O)[nH]c(-c3cc(S(=O)(=O)N4CCN(CC)CC4)ccc3OCC)nn12 | inactive | – | – |
| CCOc1ccccc1O[C@H](c1ccccc1)[C@H]1CNCCO1 | – | – | inactive |
| Cc1[nH]c(C)c(Cl)c(=O)c1Cl | – | 0.519% [at 27.1 µM] | – |

| Structure (SMILES) | Potency | activity change, negative = cytotoxicity | outcome |
| --- | --- | --- | --- |
| CCOC(=O)c1ccc(OC(=O)CCCCCN=C(N)N)cc1 | inactive | – | – |
| O=C(NC1CCN(CCc2c[nH]c3ccccc23)CC1)c1ccccc1 | – | 3.62% | – |
| CC1=C2[C@H]3OC(=O)[C@@H](C)[C@@H]3CC[C@@]2(C)C=CC1=O | – | 4.65% | – |
| CC(=O)N[C@H]1[C@H]([C@H](O)[C@H](O)CO)OC(C(=O)O)=C[C@@H]1N=C(N)N | – | 0.225% | – |
| CC(=O)c1ccc2c(c1)N(CCCN1CCC(CCO)CC1)c1ccccc1S2 | – | – | inactive |
| COc1ccnc2c1CCCCC2S(=O)c1nc2ccccc2[nH]1 (stereo not given) | – | – | inactive |
| CCOc1ccccc1C(N)=O | – | – | inactive |
| CN1CC(=O)N2[C@H](c3ccc4c(c3)OCO4)c3[nH]c4ccccc4c3C[C@@H]2C1=O | – | 1.65% | – |
| CC(=O)O[C@H]1C[C@@H]2CC[C@@H]3[C@H](CC[C@@]4(C)[C@H]3C[C@H]([N+]3(C)CCCCC3)[C@@H]4OC(C)=O)[C@@]2(C)C[C@@H]1N1CCCCC1 | – | – | inactive |
| C=CC[C@]1(O)CC[C@H]2[C@@H]3CCC4=CC(=O)CCC4=C3C=C[C@@]21C | – | -4.98% | – |
| CCCCCOc1ccc(C2SC(=O)NC2=O)cc1OCC (stereo not given) | – | – | inactive |
| CC(=O)OCC(=O)[C@@]1(O)CC[C@H]2[C@@H]3CCC4=CC(=O)C=C[C@]4(C)[C@H]3[C@@H](O)C[C@@]21C | inactive | – | – |
| O=C1OC2(c3ccc(O)cc3Oc3cc(O)ccc32)c2ccccc21 | – | 4.87% | – |
| CC1(C)[C@H](C(=O)O)N2C(=O)C[C@H]2S1(=O)=O | – | – | inactive |
| CCCCOc1ccc(C(=O)CCN2CCCCC2)cc1 | – | -33.4% | – |
| CC(C)C(=O)OCc1cccc(OC(=O)[C@@H]2N3C(=O)[C@@H](NC(=O)Cc4ccccc4)[C@H]3SC2(C)C)c1 | – | – | inactive |
| CN(C)C(=O)Oc1cccc([N+](C)(C)C)c1 | – | – | inactive |
| C[C@H]1C[C@H]2[C@@H]3CCC4=CC(=O)C=C[C@]4(C)[C@@]3(Cl)[C@@H](O)C[C@]2(C)[C@@]1(O)C(=O)CO | – | – | inactive |
| CN1CCC(OC(c2ccccc2)c2ccccc2)CC1 | – | – | inactive |
| O=C(O)CCc1nc(-c2ccccc2)c(-c2ccccc2)o1 | – | – | inactive |
